# ssDAF-12 act = S. stercoralis DAF-12 nuclear receptor activators, primary screen, cell-based, luminescence, HEK293, GRIP1 co-expression, lit1-tk-luc. Nuclear hormone receptor DAF-12 (Strongyloides stercoralis). HEK293 ssDAF-12/GRIP1 lit1-tk-luc reporter; % of 3 µM dafachronic acid response. activation, % at 6.8 µM. 370,000 compounds, 1% hits;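 active = activation above the mean over all tested compounds plus 3 SD, cut at about 0.9% in these data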;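 also: 0% = DMSO-only wells and 100% = 3 µM delta7-dafachronic acid wells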
# DAX1 inh-1 = DAX1 (NR0B1) inhibitors, primary screen, cell-based, HEK293, Gal4-DAX1, luciferase luminescence; inhibition, % at 6.75 µM; 340,000 compounds, 0.99% hits; HEK293 Gal4-DAX1 luciferase reporter; AID 504766, 2011; Nuclear receptor subfamily 0 group B member 1 (Homo sapiens), P51843;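 active = inhibition above the mean over all tested compounds plus 3 SD, cut at about 4.2% in these data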;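 also: 0% = DAX1-transfected cells with DMSO and 100% = empty-vector control cells with DMSO; inhibition shows as a rise in luminescence from relieved DAX1 repression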
# Target sequence (P51843 207-470 limits assumed): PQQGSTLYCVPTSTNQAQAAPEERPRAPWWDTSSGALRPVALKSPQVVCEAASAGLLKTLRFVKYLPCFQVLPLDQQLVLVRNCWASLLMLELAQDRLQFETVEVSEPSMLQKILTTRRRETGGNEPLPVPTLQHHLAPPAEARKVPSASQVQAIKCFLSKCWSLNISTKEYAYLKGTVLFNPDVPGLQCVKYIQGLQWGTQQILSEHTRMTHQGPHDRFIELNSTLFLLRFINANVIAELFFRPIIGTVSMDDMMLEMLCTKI
# hcDAF-12 act = H. contortus DAF-12 nuclear receptor activators, primary screen, cell-based, luminescence, HEK293, lit1-tk-luc reporter. HEK293 hcDAF-12 lit1-tk-luc reporter; 0% DMSO, 100% Δ7-dafachronic acid. activation, % at 6.8 µM. 370,000 compounds, 1.4% hits;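 active = activation above the mean of all tested compounds plus 3 SD, cut at about 5.5% in these data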;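 also: 100% = response to 3 µM Δ7-dafachronic acid high control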
# DAX1 inh-2 = DAX1 (NR0B1) inhibitors on StAR promoter, primary screen, cell-based, luminescence, SF-1 (NR5A1), full-length DAX-1; inhibition, % at 6.8 µM; 370,000 compounds, 1.1% hits; HEK293T StAR-luciferase reporter, SF-1/DAX-1 repression relief;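 active = inhibition above the mean over all tested compounds plus 3 SD, cut at about 3.6% in these data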;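 also: 0% = DAX-1 cells with DMSO and 100% = cells lacking DAX-1 with DMSO; higher inhibition means more luminescence from relief of DAX-1 repression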
# hgDAF12 agonist = H. glycines DAF-12 receptor agonists, primary screen, cell-based, luminescence, HEK293, GAL4 fusion, UAS-luciferase; activation, % at 6.8 µM; AID 687014, 2013; HEK293 GAL4-hgDAF12 UAS-luciferase reporter, agonist luminescence; normalized to butyrate control; 370,000 compounds, 1.8% hits; Nuclear hormone receptor DAF-12 (Heterodera glycines), GAL4 fusion;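 active = activation above a cutoff set at the mean of all screened compounds plus 3 SD, cut at about 10% in these data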;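 also: 0% = DMSO wells and 100% = sodium butyrate wells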
# hgDAF12 conf = H. glycines DAF-12 receptor agonists, confirmation, cell-based, luminescence, HEK293, GAL4-LBD fusion. shares compounds with hgDAF12 agonist. HEK293 GAL4-hgDAF12 luciferase reporter, agonist mode; percent of butyrate response. activation, % at 6.8 µM. 3,300 compounds, 80% hits;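 active = mean activation over triplicate wells above the hit cutoff derived from the earlier primary screen, cut at about 11% in these data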;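 also: 0% = DMSO low control and 100% = 2 mM sodium butyrate high control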
# LXRb DAF12 ctr = LXR agonists, Gal4 luciferase reporter, confirmation, counter-screen for hgDAF-12 agonist project, cell-based, luminescence, HEK293, H. glycines campaign | shares compounds with hgDAF12 agonist | 3,300 tested, under 10 active | AID 743051, 2013 | activation, % at 6.8 µM | 24 h;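 active = mean activation of the triplicate above a set limit carried over from the primary screen, none filed active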
# * = called active by the depositor; x = no result given. Sampled rows, rich in hits. Any-hit rate of the full collection: about 4.1%.
SMILES,ssDAF-12 act,DAX1 inh-1,hcDAF-12 act,DAX1 inh-2,hgDAF12 agonist,hgDAF12 conf,LXRb DAF12 ctr
COC(=O)[C@]12C[C@H](CC(=O)N3CCC(c4ccccc4)CC3)C(=O)N(CCC3=CCCCC3)C1=C[C@H](C(C)C)O[C@@H]2C1CC1,-0.7,x,-0.1,0.5,0.0,x,x
COc1ccc(-c2c(C(=O)c3ccccc3)[nH]c(N)c2C(=O)c2c[nH]c3ccccc23)cc1OC,-0.6,x,3.0,x,0.6,x,x
CCOC(=O)c1cc(-c2ccccc2)n(CC(=O)Nc2ccc(OC)cc2)c1C,-1.6,-0.4,-0.3,0.0,-1.6,x,x
Cc1ccc2nsnc2c1NC(=S)NC(=O)c1ccco1,0.6,0.5,2.1,-0.2,0.8,x,x
O=C(CNC(=O)c1cccs1)c1ccc(Br)cc1,-0.7,0.2,1.7,1.9,14.9*,14.0*,0.7
CC1=C/C(=N\NC(=O)c2cccs2)CC(C)(C)C1,-0.4,-0.1,4.2,1.0,16.6*,1.3,0.0
CN(C)C(=O)C1(c2ccccc2)CCN(S(=O)(=O)c2ccccc2)CC1,-1.4,1.1,0.2,-0.3,1.6,x,x
O=C(NC1CC1)c1ccc(-c2cnc3cccnn23)cc1,-1.0,x,0.8,4.4*,14.2*,8.8,0.2
CCOc1cc(/C=N/NC(=O)Nc2ccccc2)ccc1O,3.8*,-0.1,6.1*,1.2,13.4*,11.4*,0.4
O=C(NCc1ccccc1)c1c(Cl)nc(Cl)c(Cl)c1Cl,-1.2,-4.5,-2.1,-1.2,-3.7,x,x
O=C(NCCc1ccccc1)c1ccc(-c2cccnc2)c2ccoc12,0.7,x,1.3,4.3*,14.2*,10.6*,0.5
CCC(=O)Nc1ccc(S(=O)(=O)N2CCc3ccccc32)cc1,-1.1,-0.4,-0.5,-0.5,-1.3,x,x
COc1cccc(C(=O)O/N=C(\N)c2ccncc2)c1,-0.9,1.6,1.9,2.0,16.7*,16.1*,0.7
COc1ccc(-n2ncc3c(N4CCCCC4)ncnc32)cc1,x,-4.6,x,x,x,x,x
N/C(=N\OC(=O)/C=C/c1ccccc1)c1ccccc1,0.6,3.1,1.7,4.3*,17.4*,14.5*,0.7
O=C(NCc1ccccc1)[C@@H]1CCCN1C(=O)[C@H]1CCCN1C(=O)c1cccs1,-0.8,x,-1.4,0.8,1.7,x,x
CCCC(=O)N1CCC[C@]2(CC[C@@H](CCC#N)O2)C1,-1.4,x,0.7,0.3,-1.3,x,x
O=C1NC(c2cccc3ccccc23)Nc2ccccc21 (configuration not stated),-0.1,-1.9,1.0,0.6,-3.2,x,x
CN=Cc1nc(-c2ccccc2)oc1O,0.3,2.1,1.4,1.8,7.8,x,x
O=C(COc1cc(Cl)c(Cl)cc1Cl)Nc1cccc(O)c1,0.4,2.7,4.5,1.5,16.7*,17.5*,1.0
C[C@H]1/C=C/CC(=O)N[C@@H](c2ccccc2)[C@@H](C)/C=C/CC(=O)N[C@H]1c1ccccc1,0.6,x,-0.1,0.4,7.2,x,x
Cc1ccc(C)c2nc3sc(C(=O)N4CCOCC4)c(N)c3cc12,0.1,0.0,3.1,0.1,21.1*,11.3*,0.5
Cc1ccccc1-c1nc2cc(N)ccc2o1,-0.9,1.5,3.5,3.2,14.6*,13.3*,0.7
c1cncc(-c2nc(-c3ccc4c(c3)OCCO4)cs2)c1,0.3,4.6*,5.8*,1.3,15.1*,15.7*,0.8
CC(=O)N1CCc2cc(N=NC3=C(O)CC(C)(C)CC3=O)ccc21,-0.2,3.2,2.5,3.9*,14.9*,16.9*,1.0
SMILES,ssDAF-12 act,DAX1 inh-1,hcDAF-12 act,DAX1 inh-2,hgDAF12 agonist,hgDAF12 conf,LXRb DAF12 ctr
COc1ccc(C=NNC(=O)NN=Cc2ccc(OC)c(OC)c2)cc1OC,-1.0,5.0*,3.1,0.8,13.3*,9.3,0.2
COCC(C)Nc1ncnc2c1cnn2-c1ccc(Cl)cc1 (configuration not stated),0.5,1.0,5.8*,4.0*,17.8*,10.7*,1.0
OCCCNc1nc(-c2ccc(Cl)cc2)nc2ccccc12,-1.0,-1.0,-0.5,0.1,0.8,x,x
O=S1(=O)CCSC[C@@H](CN2CCCC2)N1,-1.1,x,-0.4,0.1,-0.1,x,x
CN(C)c1ccc(/C=N/OC(=O)Nc2ccccc2)cc1,-0.1,1.3,5.8*,2.2,13.7*,18.4*,0.7
CC(=O)Nc1cc2c(cc1Cl)-c1ccccc1C2,0.3,3.0,3.7,2.9,9.3,x,x
NC(=O)c1c(N)[nH]c(C(=O)c2ccccc2)c1-c1ccc2ccccc2c1,-1.7,x,-1.2,0.7,1.4,x,x
C[C@H](CO)N1C[C@H](C)[C@@H](CN(C)S(=O)(=O)c2ccccc2)Oc2ccc(NC(=O)C3CCCCC3)cc2C1=O,-1.4,-0.4,-0.6,-0.1,-1.6,x,x
COc1ccc(NC(=O)COC(=O)/C=C/c2ccccc2[N+](=O)[O-])cc1,-1.2,-1.0,-0.9,-0.4,-0.6,x,x
O=C(CSc1ccccc1)Nc1ccc(-c2nc3ccccc3[nH]2)cc1,-1.1,0.4,-0.3,2.1,15.8*,12.6*,0.5
CCCNC(=O)C1CC(=O)N(c2ccc(OCc3ccc(Cl)cc3)cc2)C1 (configuration not stated),0.3,1.1,5.5,3.4,14.8*,15.6*,0.8
CN[C@H]1C[C@H]2c3[nH]c4cccc(-c5ccccc5)c4c3CCN2C[C@H]1[C@H](C)O,-0.2,x,-2.5,-0.8,1.5,x,x
Cc1ccc(Cn2cc(/C=N/Nc3ccc([N+](=O)[O-])cn3)c3ccccc32)cc1,-1.3,2.7,2.5,-0.4,6.2,x,x
Cc1ccc(O)c(C2=NNC(c3ccc(Cl)cc3)C2)c1 (configuration not stated),0.6,2.4,5.7*,3.0,14.6*,12.7*,0.6
Cc1ccc(Nc2n[nH]c(=S)s2)cc1C,-0.7,3.1,3.3,3.8*,17.9*,11.1*,0.5
O=C(Nc1ccc(F)cc1)N[C@@H]1C[C@@H]2O[C@H](CO)CC[C@@H]2O[C@@H]1CCc1ccc(C2=CCCC2)cc1,-1.7,x,0.3,-0.9,0.4,x,x
Cc1cc2nncn2c2ccccc12,-1.2,2.3,-1.5,0.8,-1.0,x,x

# Screens as filed in PubChem BioAssay.
